Measured values from the supplement of paper PMC11732987, “Enantioselective OTUD7B fragment discovery through chemoproteomics screening and high-throughput optimisation” (Communications Chemistry, 2025).

Key:
Assay in all cases: log2 ratio of Biotin-Ahx-Ub-VS probe labelling (fragment/DMSO); higher = less target engagement (more negative = stronger competition), active = hit call of the paper (q ≤ 0.05, log2 ratio ≤ -1)
Conditions in all cases: compound concentration: 200 uM; treatment time: 3 h
USP19 = biological target: T1, USP19 (UniProt O94966)
T1 sequence (whole entry): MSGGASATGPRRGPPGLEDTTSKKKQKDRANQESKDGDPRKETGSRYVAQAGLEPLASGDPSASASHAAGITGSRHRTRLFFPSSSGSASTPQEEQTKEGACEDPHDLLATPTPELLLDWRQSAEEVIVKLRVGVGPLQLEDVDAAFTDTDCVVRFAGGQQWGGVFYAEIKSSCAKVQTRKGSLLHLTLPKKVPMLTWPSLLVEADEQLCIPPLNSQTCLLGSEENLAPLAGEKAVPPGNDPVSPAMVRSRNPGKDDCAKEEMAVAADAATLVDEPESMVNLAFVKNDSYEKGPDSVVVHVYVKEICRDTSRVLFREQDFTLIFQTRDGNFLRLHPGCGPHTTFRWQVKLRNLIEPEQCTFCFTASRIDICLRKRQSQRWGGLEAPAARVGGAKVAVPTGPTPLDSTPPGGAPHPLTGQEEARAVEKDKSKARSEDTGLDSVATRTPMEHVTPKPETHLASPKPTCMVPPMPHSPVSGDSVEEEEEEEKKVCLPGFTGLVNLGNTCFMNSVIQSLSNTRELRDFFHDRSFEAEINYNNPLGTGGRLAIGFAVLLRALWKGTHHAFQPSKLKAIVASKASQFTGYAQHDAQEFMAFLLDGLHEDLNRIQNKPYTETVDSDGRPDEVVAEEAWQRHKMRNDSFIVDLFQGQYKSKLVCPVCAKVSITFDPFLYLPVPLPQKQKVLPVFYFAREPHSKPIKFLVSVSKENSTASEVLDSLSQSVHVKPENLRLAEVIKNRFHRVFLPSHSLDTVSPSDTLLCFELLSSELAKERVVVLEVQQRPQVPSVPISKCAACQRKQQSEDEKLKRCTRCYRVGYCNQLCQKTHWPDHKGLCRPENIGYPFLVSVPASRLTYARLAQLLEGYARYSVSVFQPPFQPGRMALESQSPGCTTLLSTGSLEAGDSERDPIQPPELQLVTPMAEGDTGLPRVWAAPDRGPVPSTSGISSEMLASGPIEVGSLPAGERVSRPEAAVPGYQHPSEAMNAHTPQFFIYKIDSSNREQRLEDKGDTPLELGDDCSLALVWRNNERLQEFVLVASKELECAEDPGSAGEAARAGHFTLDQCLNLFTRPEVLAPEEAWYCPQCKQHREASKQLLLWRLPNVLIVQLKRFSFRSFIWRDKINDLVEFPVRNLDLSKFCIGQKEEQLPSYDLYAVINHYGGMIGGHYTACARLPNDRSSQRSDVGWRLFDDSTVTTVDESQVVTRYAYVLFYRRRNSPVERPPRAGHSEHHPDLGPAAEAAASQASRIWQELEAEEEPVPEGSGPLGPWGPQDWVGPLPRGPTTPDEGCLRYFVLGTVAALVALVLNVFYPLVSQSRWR
Procedure, shortened: (§1)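 Each value is an average log2 ratio of fragment to vehicle, tested by unpaired t-test. The underlying Spectronaut label-free quantities were global-median-normalised, and only proteins with ≥2 unique peptides were included. Triplicate HEK293T lysate samples (495 µg) were exposed to fragment at 200 µM or vehicle for 3 h, then to Biotin-Ahx-Ub-VS at 0.5 µM final for 1 h, before NeutrAvidin enrichment of labelled DUBs, LysC and trypsin digestion, and diaPASEF LC-MS/MS.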

USP22 = biological target: T2, USP22 (UniProt Q9UPT9)
T2 sequence (whole entry): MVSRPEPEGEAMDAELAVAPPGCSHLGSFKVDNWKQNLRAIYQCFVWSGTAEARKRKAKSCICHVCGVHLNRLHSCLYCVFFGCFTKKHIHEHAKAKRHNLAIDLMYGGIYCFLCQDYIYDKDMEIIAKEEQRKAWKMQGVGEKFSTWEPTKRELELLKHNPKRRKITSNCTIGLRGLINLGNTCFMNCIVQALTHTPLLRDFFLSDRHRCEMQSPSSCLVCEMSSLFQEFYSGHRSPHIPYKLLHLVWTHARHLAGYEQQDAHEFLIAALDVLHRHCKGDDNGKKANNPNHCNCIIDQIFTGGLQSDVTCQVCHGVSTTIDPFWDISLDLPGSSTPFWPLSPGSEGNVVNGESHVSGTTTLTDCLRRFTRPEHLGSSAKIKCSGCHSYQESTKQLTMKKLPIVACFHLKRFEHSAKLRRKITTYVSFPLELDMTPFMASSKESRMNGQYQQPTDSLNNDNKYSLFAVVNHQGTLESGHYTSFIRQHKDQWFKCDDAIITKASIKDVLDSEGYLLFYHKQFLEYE
Procedure, shortened: as §1

USP24 = USP24 (UniProt Q9UPU5)
Procedure, shortened: as §1

USP25 = biological target: T3, USP25 (UniProt Q9UHP3)
T3 sequence (whole entry): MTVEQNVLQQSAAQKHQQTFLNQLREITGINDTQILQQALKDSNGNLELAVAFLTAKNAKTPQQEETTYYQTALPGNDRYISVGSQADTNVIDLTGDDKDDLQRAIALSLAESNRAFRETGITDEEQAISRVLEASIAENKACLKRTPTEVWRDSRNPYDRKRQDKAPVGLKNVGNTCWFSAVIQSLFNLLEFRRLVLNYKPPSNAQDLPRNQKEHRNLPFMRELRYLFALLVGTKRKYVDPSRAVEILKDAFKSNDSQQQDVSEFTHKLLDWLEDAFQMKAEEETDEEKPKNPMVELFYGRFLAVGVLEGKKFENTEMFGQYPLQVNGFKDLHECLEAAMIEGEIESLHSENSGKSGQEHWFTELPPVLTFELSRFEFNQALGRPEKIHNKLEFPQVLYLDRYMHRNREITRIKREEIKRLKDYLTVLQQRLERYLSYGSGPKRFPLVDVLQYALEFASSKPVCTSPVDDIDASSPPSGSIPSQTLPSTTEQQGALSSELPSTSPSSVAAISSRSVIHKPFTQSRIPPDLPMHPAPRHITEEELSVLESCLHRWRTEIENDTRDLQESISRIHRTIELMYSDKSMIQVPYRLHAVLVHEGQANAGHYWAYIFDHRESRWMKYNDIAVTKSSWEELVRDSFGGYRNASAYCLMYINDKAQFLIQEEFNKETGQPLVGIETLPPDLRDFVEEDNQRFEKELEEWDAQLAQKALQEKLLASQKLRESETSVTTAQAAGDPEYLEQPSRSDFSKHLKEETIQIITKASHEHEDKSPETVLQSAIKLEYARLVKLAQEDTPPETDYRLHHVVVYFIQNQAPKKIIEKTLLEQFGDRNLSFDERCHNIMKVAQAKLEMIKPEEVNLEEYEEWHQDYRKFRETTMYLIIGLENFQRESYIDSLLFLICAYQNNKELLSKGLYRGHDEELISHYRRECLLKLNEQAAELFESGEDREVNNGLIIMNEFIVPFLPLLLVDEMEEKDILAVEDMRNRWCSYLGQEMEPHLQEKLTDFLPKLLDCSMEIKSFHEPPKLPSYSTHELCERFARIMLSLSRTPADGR
Procedure, shortened: as §1

USP28 = biological target: T4, USP28 (UniProt Q96RU2)
T4 sequence (whole entry): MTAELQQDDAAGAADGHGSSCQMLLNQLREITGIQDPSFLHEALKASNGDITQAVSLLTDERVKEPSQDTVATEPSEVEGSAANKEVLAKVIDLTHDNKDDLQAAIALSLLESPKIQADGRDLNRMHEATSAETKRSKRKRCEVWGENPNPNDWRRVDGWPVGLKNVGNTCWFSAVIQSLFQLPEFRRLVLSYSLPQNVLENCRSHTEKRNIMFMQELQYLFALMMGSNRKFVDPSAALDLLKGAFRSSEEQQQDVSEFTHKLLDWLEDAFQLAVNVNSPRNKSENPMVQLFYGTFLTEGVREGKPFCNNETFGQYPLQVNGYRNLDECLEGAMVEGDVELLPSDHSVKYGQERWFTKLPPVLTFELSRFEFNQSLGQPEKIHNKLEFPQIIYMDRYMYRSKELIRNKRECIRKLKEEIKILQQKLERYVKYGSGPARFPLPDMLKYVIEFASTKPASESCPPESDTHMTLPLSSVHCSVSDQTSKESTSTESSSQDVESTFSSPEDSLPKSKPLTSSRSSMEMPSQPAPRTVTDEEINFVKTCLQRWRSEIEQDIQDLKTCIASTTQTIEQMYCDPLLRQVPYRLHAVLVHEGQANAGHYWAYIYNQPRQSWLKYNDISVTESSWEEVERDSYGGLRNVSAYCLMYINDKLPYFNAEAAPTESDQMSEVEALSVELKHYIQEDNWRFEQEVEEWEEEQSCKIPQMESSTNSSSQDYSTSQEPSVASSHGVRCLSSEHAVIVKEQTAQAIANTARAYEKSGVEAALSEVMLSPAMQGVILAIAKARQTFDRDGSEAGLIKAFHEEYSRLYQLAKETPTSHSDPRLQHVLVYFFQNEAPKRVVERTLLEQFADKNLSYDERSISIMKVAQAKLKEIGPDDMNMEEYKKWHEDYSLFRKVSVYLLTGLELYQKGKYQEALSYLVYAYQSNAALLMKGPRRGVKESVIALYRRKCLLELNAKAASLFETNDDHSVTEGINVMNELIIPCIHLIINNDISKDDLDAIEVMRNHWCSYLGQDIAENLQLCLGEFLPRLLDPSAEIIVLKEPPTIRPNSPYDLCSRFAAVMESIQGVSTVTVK
Procedure, shortened: as §1

Measured: log2 ratio of Biotin-Ahx-Ub-VS probe labelling

USP24, sequence (Q9UPU5 whole entry): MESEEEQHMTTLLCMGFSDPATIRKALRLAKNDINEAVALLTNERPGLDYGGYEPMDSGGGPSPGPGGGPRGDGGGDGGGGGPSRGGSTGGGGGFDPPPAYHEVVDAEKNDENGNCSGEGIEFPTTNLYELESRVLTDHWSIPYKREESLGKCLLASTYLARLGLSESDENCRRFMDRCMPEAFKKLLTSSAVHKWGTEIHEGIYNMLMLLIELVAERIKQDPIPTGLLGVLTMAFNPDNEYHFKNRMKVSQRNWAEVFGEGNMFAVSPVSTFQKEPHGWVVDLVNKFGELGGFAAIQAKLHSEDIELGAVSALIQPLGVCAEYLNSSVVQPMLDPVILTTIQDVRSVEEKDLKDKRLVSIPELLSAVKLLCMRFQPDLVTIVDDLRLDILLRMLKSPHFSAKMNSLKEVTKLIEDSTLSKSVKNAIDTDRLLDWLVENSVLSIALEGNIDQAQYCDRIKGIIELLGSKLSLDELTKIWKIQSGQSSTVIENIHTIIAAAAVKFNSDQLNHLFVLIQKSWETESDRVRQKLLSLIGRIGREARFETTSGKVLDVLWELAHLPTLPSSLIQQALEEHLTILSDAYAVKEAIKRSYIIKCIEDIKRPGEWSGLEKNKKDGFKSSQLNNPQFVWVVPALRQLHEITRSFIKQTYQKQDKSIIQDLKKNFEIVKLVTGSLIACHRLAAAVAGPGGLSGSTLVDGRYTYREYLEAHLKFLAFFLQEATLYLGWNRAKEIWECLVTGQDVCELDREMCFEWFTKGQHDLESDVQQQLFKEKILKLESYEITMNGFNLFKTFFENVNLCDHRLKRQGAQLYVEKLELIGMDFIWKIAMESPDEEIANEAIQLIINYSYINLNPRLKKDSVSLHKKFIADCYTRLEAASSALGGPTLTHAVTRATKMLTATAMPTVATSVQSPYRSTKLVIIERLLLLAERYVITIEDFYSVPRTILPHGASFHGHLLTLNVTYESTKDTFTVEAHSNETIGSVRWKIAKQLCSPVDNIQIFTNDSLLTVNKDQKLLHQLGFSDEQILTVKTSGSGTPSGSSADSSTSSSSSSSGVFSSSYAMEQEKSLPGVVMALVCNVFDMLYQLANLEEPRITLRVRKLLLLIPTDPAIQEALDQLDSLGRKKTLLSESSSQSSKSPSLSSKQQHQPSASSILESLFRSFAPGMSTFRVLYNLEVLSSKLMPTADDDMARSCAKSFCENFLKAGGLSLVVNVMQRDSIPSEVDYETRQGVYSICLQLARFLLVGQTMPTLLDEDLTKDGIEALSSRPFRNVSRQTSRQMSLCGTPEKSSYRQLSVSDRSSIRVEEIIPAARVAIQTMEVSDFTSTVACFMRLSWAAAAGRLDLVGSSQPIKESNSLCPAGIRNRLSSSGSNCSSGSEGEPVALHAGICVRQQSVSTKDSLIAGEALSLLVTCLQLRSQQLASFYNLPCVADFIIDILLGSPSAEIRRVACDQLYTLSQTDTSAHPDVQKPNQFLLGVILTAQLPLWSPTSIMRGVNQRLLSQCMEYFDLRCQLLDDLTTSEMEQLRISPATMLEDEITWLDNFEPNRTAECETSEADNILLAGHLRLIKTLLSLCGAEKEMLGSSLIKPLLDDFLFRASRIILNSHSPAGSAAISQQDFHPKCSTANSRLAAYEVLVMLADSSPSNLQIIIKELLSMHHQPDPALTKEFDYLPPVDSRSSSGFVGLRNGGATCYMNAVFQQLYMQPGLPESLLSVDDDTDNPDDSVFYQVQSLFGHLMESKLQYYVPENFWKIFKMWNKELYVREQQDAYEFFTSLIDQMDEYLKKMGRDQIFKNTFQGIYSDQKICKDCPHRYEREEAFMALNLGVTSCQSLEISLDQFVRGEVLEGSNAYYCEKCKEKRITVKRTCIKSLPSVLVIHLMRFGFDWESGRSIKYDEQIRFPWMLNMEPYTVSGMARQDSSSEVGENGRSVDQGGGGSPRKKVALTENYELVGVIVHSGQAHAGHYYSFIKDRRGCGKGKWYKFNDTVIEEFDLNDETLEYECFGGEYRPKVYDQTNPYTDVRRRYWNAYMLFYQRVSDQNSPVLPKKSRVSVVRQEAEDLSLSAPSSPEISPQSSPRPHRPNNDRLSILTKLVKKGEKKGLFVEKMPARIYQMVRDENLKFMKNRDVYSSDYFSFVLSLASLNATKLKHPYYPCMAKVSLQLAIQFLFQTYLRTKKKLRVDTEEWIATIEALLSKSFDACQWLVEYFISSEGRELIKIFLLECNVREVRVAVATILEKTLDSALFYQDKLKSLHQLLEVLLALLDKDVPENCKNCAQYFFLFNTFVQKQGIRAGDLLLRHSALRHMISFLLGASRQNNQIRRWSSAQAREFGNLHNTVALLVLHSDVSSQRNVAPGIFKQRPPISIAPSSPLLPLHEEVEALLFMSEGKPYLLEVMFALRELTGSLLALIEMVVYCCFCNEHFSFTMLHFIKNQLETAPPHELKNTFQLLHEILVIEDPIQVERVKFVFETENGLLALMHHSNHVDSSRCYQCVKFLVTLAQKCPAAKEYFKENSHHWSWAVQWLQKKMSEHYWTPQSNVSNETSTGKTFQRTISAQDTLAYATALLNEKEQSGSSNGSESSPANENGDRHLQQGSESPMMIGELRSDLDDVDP

O=C(CCl)Nc1ccc(F)cc1Cl
inactive: USP19 -0.2 | USP22 -0.0369 | USP24 -0.832 | USP25 -0.414 | USP28 -0.873
